A selection: hits, their analogues and other compounds. The true share with any hit is near 12%.
HP1b chromo inh: inhibitors of HP1-beta chromodomain binding to methylated histone tails | P83916 | AlphaScreen HP1-beta / biotin-H3K9me3 peptide binding | Potency, µM (doses to about 114 µM), most hits filed as inhibitors | 390,000 tested, 0.56% active | AID 540317; note: nearly all actives have a fitted effect of over 70% in size
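Compound inhibition of the preformed complex between 50 nM HP1-beta and 50 nM biotinylated H3K9me3 peptide was read by AlphaScreen. Buffer was PBS pH 7.4 with 0.01% Tween-20. Incubations ran 30 min at room temperature, with 10 ug/mL donor/acceptor beads.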
JMJD2A Tudor inh: inhibitors of human JMJD2A Tudor domain. O75164. AlphaScreen JMJD2A-Tudor / H3K4me3 peptide binding. Potency, µM (doses to about 114 µM), usual class: inhibitors. 390,000 tested, 4.4% active; note: nearly all actives have a fitted effect of over 50% in size
TDP1 inh: TDP1 (human) enzyme inhibition. Q9NUW8. recombinant TDP1, AlphaScreen DNA substrate cleavage. Potency, µM (titrated, usually from 130 µM), actives largely listed as inhibitors. 350,000 tested, 0.28% active. AID 485290; note: nearly all actives have a fitted effect of over 40% in size
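Compounds were preincubated with Tdp1 (1 nM final) for 15 min at room temperature before substrate (15 nM final) started a 5 min reaction; beads (10 ug/ml final) were then added for 10 min before AlphaScreen detection.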
G9a inh: blocks human histone lysine methyltransferase G9a. AID 504332. G9a H3K9 monomethylation, AlphaScreen, 2 h. 350,000 tested, 8.8% active. Q96KQ7. Potency, µM (series often up to 102 µM), usual class: inhibitors; note: nearly all actives have a fitted effect of over 75% in size
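Quantitative HTS format: methyltransferase activity on a biotin-tagged H3K9 peptide is measured by AlphaScreen, using a rabbit anti-monomethyl-H3K9 antibody with streptavidin donor and anti-IgG acceptor beads. Final levels are 20 nM enzyme, 500 nM peptide, 20 uM SAM; 2 h RT.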
BAZ2B block: BAZ2B (human) inhibition; Potency, µM (series often up to 114 µM), hits mostly inhibitors; AlphaScreen BAZ2B-H3K14Ac peptide displacement; 360,000 tested, 4.4% active; Q9UIF8; note: nearly all actives have a fitted effect of over 60% in size
Target sequence (Q9UIF8 whole entry, looked up): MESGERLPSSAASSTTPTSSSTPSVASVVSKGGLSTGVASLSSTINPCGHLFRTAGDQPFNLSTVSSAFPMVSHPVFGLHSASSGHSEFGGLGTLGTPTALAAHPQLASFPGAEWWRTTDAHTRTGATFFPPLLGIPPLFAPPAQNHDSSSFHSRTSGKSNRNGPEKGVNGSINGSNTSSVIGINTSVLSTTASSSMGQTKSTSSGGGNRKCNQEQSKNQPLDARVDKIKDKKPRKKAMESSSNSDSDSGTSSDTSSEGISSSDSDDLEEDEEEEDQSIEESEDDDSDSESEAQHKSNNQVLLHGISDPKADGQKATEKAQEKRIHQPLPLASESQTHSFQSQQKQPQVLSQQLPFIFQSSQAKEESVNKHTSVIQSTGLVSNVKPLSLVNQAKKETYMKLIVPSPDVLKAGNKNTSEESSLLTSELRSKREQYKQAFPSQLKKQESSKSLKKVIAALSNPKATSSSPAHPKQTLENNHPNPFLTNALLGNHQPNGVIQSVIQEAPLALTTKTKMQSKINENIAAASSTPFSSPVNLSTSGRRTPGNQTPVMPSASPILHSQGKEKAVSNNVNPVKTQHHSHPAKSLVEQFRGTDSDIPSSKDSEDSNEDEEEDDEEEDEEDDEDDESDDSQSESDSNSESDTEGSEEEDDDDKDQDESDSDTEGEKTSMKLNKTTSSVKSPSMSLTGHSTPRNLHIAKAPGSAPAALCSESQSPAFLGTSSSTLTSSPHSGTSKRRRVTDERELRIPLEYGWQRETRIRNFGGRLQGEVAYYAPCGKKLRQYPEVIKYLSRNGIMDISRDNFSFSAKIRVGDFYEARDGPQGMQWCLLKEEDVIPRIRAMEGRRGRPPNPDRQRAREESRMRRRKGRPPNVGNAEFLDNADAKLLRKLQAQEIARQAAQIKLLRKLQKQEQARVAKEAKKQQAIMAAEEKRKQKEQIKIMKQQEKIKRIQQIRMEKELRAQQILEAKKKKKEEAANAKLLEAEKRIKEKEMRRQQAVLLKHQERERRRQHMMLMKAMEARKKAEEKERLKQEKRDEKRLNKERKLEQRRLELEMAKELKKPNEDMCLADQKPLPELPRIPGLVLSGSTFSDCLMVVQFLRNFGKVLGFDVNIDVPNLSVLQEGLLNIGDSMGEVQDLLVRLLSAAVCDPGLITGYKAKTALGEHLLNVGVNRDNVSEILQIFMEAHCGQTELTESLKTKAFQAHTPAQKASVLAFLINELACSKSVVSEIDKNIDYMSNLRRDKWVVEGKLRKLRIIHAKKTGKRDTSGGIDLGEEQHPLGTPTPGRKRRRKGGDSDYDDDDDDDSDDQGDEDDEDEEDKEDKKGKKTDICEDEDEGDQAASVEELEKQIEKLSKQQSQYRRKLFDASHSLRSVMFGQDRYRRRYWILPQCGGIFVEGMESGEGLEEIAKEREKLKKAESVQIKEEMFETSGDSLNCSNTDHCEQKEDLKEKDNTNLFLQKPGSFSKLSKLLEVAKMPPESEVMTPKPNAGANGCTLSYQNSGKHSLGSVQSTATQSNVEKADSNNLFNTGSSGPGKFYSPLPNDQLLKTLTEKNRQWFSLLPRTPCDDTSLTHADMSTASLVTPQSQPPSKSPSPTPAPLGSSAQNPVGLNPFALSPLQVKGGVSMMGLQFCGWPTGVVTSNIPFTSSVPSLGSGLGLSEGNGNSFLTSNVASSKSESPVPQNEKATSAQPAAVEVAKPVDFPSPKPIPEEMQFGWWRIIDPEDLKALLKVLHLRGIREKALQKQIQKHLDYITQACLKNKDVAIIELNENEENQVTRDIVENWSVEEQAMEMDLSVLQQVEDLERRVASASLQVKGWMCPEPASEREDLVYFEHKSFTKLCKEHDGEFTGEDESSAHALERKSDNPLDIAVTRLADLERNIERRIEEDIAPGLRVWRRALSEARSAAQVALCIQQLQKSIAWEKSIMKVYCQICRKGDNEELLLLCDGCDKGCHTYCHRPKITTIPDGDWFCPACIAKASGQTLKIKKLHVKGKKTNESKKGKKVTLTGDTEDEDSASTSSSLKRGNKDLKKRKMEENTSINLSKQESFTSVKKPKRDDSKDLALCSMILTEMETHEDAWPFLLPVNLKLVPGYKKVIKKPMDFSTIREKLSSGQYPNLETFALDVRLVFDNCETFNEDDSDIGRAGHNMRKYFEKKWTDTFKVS
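Compounds, titrated to a top concentration of 110 uM, were incubated 30 min at room temperature with preformed BAZ2B/acetyl-K14 H3 peptide complex (50 nM each). Proximity signal was measured by AlphaScreen after 20 min with beads.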
Sfp PPTase inh: Sfp phosphopantetheinyl transferase inhibition. 310,000 tested, 3.5% active. Potency, µM, usual class: inhibitors. Biochemical Sfp PPTase activity, qHTS. AID 1490;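 note: the enzyme is Sfp with the accession as filed and its product quenches rhodamine fluorescence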
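Sfp 15 nM + cpd, 15 min RT; start w/ rhodamine-CoA 5 uM, BHQ-2-YbbR 12.5 uM (final); 50 mM Hepes pH 7.6, 10 mM MgCl2, 0.01% NP-40, 0.01% BSA; read 525/598 nm at 0 and 30 min.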
Each line names hits and unclear results; the compound was inactive in the other large screens; ! = not confirmed by another sample. Calls come from the whole dose curve; as a rule, active = well fitted curve in the direction sought with a large enough effect; inconclusive = small, poorly fitted or top-dose-only effect, or another doubt; inactive = no such curve, though single readings can be large; an effect the other way counts as inactive or inconclusive.

C[C@H]([C@@H](N)C(=O)N[C@@H](C(=O)O)[C@@H]1O[C@H](n2ccc(=O)[nH]c2=O)[C@@H](O)[C@H]1O)[C@@H](O)c1ccc(O)cn1	G9a inh 3.16µM, BAZ2B block inconclusive, Sfp PPTase inh 56.2µM
Cc1ccc(CCNC(=O)c2ccc(CNS(=O)(=O)c3ccc(F)cc3)cc2)cc1	none (no result: Sfp PPTase inh)
COc1cc(/C=C/C(=O)O)ccc1OCc1ccccc1C#N	none
CC1CCC2C(C1)Nc1c(C(=O)O)cccc1C2(C)C (stereo not given)	BAZ2B block 79.4µM (no result: G9a inh)
Cc1cc(C)n(-c2nnc(C)n2/N=C/c2cc(Br)ccc2OCc2ccccc2)n1	G9a inh inconclusive, Sfp PPTase inh 28.2µM
CN1CCN(C(=O)c2cn(C)c3ccc(S(=O)(=O)N(C)C4CCCCC4)cc3c2=O)CC1	G9a inh 56µM
CN1C=CC=C/C1=C1/SC(=S)N(Cc2ccccc2)C1=O	HP1b chromo inh inconclusive, JMJD2A Tudor inh inconclusive, G9a inh inconclusive, BAZ2B block 40µM, Sfp PPTase inh inconclusive
O=C(CSc1ccc(-c2ccccn2)nn1)NC1CCCCC1	JMJD2A Tudor inh 3.5µM, BAZ2B block 4µM
COc1cc(C(=S)N2CCOCC2)ccc1OC(=O)c1cc([N+](=O)[O-])c(C)c([N+](=O)[O-])c1	G9a inh inconclusive
Cc1ccc(C(=O)Nc2nnc(S(=O)(=O)N3c4ccccc4CC3C)s2)cc1 (stereo not given)	none (no result: Sfp PPTase inh)
COc1ccc(CCN=C(N)NS(=O)(=O)c2ccc(C)c(C)c2)cc1	none
Cc1cc[n+](-c2[nH]c(=O)sc2/C=N/N=C(\[O-])c2ccccc2)cc1	JMJD2A Tudor inh inconclusive, TDP1 inh 40µM, BAZ2B block 50µM, Sfp PPTase inh inconclusive
COC(=O)c1ccccc1NC(=O)N1CCN(c2ccc(OC)cc2)CC1	HP1b chromo inh inconclusive, JMJD2A Tudor inh inconclusive, G9a inh 40µM, BAZ2B block inconclusive
Cc1csc(NC(=O)c2cc(-c3ccccc3)nc3ccccc23)n1	G9a inh 71µM
CCCCCSc1nnc(-c2cc(Br)ccc2N)c(=O)[nH]1	G9a inh 44.7µM
Cc1c(NN=C(C#N)C#N)c(=O)n(-c2ccccc2)n1C	G9a inh 10µM
CCOc1ccc(-c2c(=O)n(OCC)c3ccccc3[n+]2[O-])cc1	none (no result: TDP1 inh)
S=c1[nH]nc(-c2ccc(Br)o2)n1Cc1ccccc1	JMJD2A Tudor inh 32µM, G9a inh inconclusive
COCCNC(=S)Nc1ccc([N+](=O)[O-])cc1C	Sfp PPTase inh 56µM (no result: G9a inh)
Cc1ccccc1Cn1c(O)c(N=NC(=S)Nc2ccccc2F)c2ccccc21	HP1b chromo inh inconclusive, JMJD2A Tudor inh inconclusive, G9a inh 12.6µM, BAZ2B block inconclusive
Cc1ccc(C)c(OCCOCCN2CCOCC2)c1	none
COc1ccc(CCNC(=S)NC(=O)c2ccc(Br)cc2)cc1OC	BAZ2B block 32µM
Cc1ccc(/C=C(/C#N)C(=O)NC(C)c2ccccc2)o1 (stereo not given)	Sfp PPTase inh 22.4µM
O=C1NN(c2ccccc2)C(=O)/C1=C/c1ccc(-c2ccc(Cl)c(C(=O)O)c2)o1	HP1b chromo inh inconclusive, JMJD2A Tudor inh 56µM, TDP1 inh 16µM, G9a inh 18µM, BAZ2B block 50µM
O=C(Cc1cccc2ccccc12)NCC(=O)Nc1ccccc1F	none (no result: G9a inh)
COC(=O)N1[C@H](C)C=C[C@]1(Cc1ccccc1)C(=O)NCc1ccc(C)o1	Sfp PPTase inh 45µM (no result: HP1b chromo inh, JMJD2A Tudor inh, G9a inh, BAZ2B block)
Cc1ccsc1C(=O)NNC(=O)Nc1ccc(Cl)c(Cl)c1	none
COC(=O)CSc1nc2c(c(-c3ccco3)c1C#N)CCCC2	G9a inh 2.2µM, BAZ2B block 28µM, Sfp PPTase inh 35µM (no result: TDP1 inh)
O=S(=O)(c1ccccc1)c1nc(-c2ccc(F)cc2)oc1N1CCCCCC1	G9a inh 12.6µM, BAZ2B block inconclusive (no result: Sfp PPTase inh)
Clc1ccc(SCCOCCN2CCc3ccccc3C2)cc1	none
O=C(OC(C(=O)Nc1ccc(Cl)c(C(F)(F)F)c1)c1ccccc1)C1=COCCO1 (stereo not given)	none
S=C(Nc1ccc(Cc2ccncc2)cc1)Nc1cccc(Cl)c1	G9a inh inconclusive
CC(C)(C)c1cc(Cl)ccc1OCCOCCN1CCCC1	JMJD2A Tudor inh 20µM, G9a inh 25µM, BAZ2B block inconclusive, Sfp PPTase inh inconclusive
CC(C)CC1(C)NC(=O)N(CC(=O)N2C(C)CCCC2C)C1=O (stereo not given)	none (no result: Sfp PPTase inh)
Oc1ccc2ccccc2c1C=NNc1ccccn1	none (no result: TDP1 inh, G9a inh, BAZ2B block, Sfp PPTase inh)
CCc1ccc(NC(=O)N(CCCN2CCOCC2)Cc2cccs2)cc1	none
COC(=O)/C=C1\SC(=NC(=O)c2cccc([N+](=O)[O-])c2)NC1=O	G9a inh 35.5µM, Sfp PPTase inh inconclusive
O=C(O)CCCn1c(=S)[nH]c2c(sc3ccc([N+](=O)[O-])cc32)c1=O	JMJD2A Tudor inh 18µM, G9a inh 8.9µM, BAZ2B block inconclusive, Sfp PPTase inh 45µM
COc1ccc(C2c3c(-c4ccccc4O)n[nH]c3C(=O)N2Cc2ccco2)cc1OC (stereo not given)	JMJD2A Tudor inh inconclusive, BAZ2B block 56µM
CC1=CS(=O)(=O)CC1Sc1nc(C)n[nH]1 (stereo not given)	G9a inh 50µM, BAZ2B block inconclusive
O=C(CN1C(=O)NC2(CCCc3ccccc32)C1=O)c1ccc(Br)cc1 (stereo not given)	none (no result: Sfp PPTase inh)
CCOC(=O)/C=C1\CC(C(=O)OCC)Oc2c(OC)cccc21 (stereo not given)	JMJD2A Tudor inh inconclusive, G9a inh 32µM (no result: BAZ2B block)
Cc1ccccc1CNC(=O)c1ccc(Cn2c(SCc3cccc(F)c3)nc3cccnc32)cc1	none (no result: Sfp PPTase inh)
O=C(/C=C/c1cc[n+](CC(=O)c2ccc3cccc4c3c2CC4)cc1)c1ccc2cccc3c2c1CC3	G9a inh 39.8µM, BAZ2B block inconclusive, Sfp PPTase inh 35.5µM
COc1ccc(N2CCN(c3nc(-c4cccs4)nc4ccccc34)CC2)cc1	HP1b chromo inh inconclusive, JMJD2A Tudor inh inconclusive, G9a inh 20µM, BAZ2B block inconclusive
COc1ccccc1N1C(=O)c2cccnc2C1=O	BAZ2B block inconclusive
